# The supplement of paper PMC4683952
# Counter-ions that a name gives are not always drawn. Hit rate of the full screen: of about 1,200 compounds, about 50 (4%) showed activity. The sample holds actives, similar compounds and a random draw of the others, so the mix is not that of the screen. A number with no mark means an inactive call. Rule as the data show it: all actives reach 1.3 or more but so do some inactives.
# Test system: Lgr5 (MarsCy1-Lgr5-EGFP, U2OS)
# Assay: cell-surface Lgr5 expression (SCi1 fluorescence, background-subtracted) relative to WT DMSO (fold of DMSO control); higher = more Lgr5 at the plasma membrane, active = hit call of the paper
# Settings: U2OS MarsCy1-Lgr5-EGFP stable; treatment time: overnight; 16 µM; library: Johns Hopkins Clinical Compound Library
row,Compound,cell-surface Lgr5 expression
1,C=CC(N)CCC(=O)O (stereo not drawn) [Vigabatrin],1.52 (active)
2,NC(CCC(=O)O)C(=O)O (racemic) [DL-Glutamic acid monohydrate],0.692
3,NC(=O)N[C@@H](CCC(=O)O)C(=O)O [Carglumic acid (N-Carbamyl-L-Glutamic Acid)],1.08
4,OCc1ccccc1O[C@@H]1O[C@H](CO)[C@@H](O)[C@H](O)[C@H]1O [Salicin],1.17
5,CC(C)COCC(CN(Cc1ccccc1)c1ccccc1)N1CCCC1 (stereo not drawn) [Bepridil],1.31 (active)
6,c1ccc(CN(CC2=NCCN2)c2ccccc2)cc1 [Antazoline phosphate salt],1.28
7,c1ccc(CN(CC2=NCCN2)c2ccccc2)cc1 [Antazoline],1.21
8,Nc1c(Br)cc(Br)cc1CN[C@H]1CC[C@H](O)CC1 [Ambroxol hydrochloride],1.54 (active)
9,O=C1OC(c2ccc(O)cc2)(c2ccc(O[C@@H]3O[C@H](C(=O)O)[C@@H](O)[C@H](O)[C@H]3O)cc2)c2ccccc21 (stereo partly drawn) [Phenolphthalein beta-D-glucuronide sodium salt],1
10,NCCC[C@H](N)C(=O)O [L-Ornithine],0.718
11,[K+].[OH-] [Potassium hydroxide],1.11
12,NS(=O)(=O)c1cc2c(cc1Cl)NC(C(Cl)Cl)NS2(=O)=O (stereo not drawn) [Trichlormethiazide],1.44 (active)
13,C=CCSCC1Nc2cc(Cl)c(S(N)(=O)=O)cc2S(=O)(=O)N1 (stereo not drawn) [Althiazide],1.27
14,CN1C(CCl)Nc2cc(Cl)c(S(N)(=O)=O)cc2S1(=O)=O (stereo not drawn) [Methyclothiazide],0.905
15,CC(C)(C)NCC(O)c1ccc(O)c(CO)c1 (stereo not drawn) [Albuterol (Salbutamol)],1.22
16,CNC[C@H](O)c1cccc(O)c1 [L-Phenylephrine hydrochloride],0.598
17,CNCC(O)c1ccc(OC(=O)C(C)(C)C)c(OC(=O)C(C)(C)C)c1 (stereo not drawn) [Dipivefrin HCl],1.42 (active)
18,CCC(C)C(C(=O)OCC[N+](C)(CC)CC)c1ccccc1 (stereo not drawn) [Valethamate bromide],1.1
19,"CCN(CC)C(=S)S [Ditiocarb (Diethyldithiocarbamic acid sodium, thiocarb)]",1.05
20,O=C(OCC(O)CO)c1ccccc1Nc1ccnc2cc(Cl)ccc12 (stereo not drawn) [Glafenine],1.63 (active)
21,CCN(CC)CCCC(C)Nc1ccnc2cc(Cl)ccc12 (stereo not drawn) [Chloroquine diphosphate salt],1.53

row,Compound,cell-surface Lgr5 expression
1,CCN(CC)Cc1cc(Nc2ccnc3cc(Cl)ccc23)ccc1O [Amodiaquin],1.47
2,CN(CCO)CC(O)Cn1cnc2c1c(=O)n(C)c(=O)n2C (stereo not drawn) [Xanthinol niacinate (Xanthinol Nicotinate)],1.05
3,"O=Cc1cc(Br)cc(Br)c1O [3,5-Dibromosalicylaldehyde]",1.17
4,CNCCCN1c2ccccc2CCc2ccccc21 [Desipramine],1
5,CNCCCC1c2ccccc2C=Cc2ccccc21 [Protriptyline],0.38
6,CNCCCC12CCC(c3ccccc31)c1ccccc12 [Maprotiline],1.32 (active)
7,COc1cc(C2Oc3cc([C@H]4Oc5cc(O)cc(O)c5C(=O)[C@@H]4O)ccc3OC2CO)ccc1O (stereo partly drawn) [Silibinin],1.08
8,COc1cc(C2Oc3cc([C@H]4Oc5cc(O)cc(O)c5C(=O)[C@@H]4O)ccc3OC2CO)ccc1O (stereo partly drawn) [Silibinin (Silybin)],1.23
9,"Oc1c(Cl)cc(Cl)c2cccnc12 [Chloroxine (5,7-Dichloro-8-hydroxyquinoline)]",0.97
10,Cc1c(N(C)C)c(=O)n(-c2ccccc2)n1C [Aminopyrine (4-Dimethylamino-antipyrine)],1.14
11,Cc1c(N(C)C)c(=O)n(-c2ccccc2)n1C [Aminopyrine (4 Dimethylamino antipyrene)],0.932
12,Cc1cc(OS(=O)(=O)O)c2ccccc2c1OS(=O)(=O)O [Menadiol disulfate disodium salt trihydrate],0.856
13,O=C(O)c1cc(S(=O)(=O)O)ccc1O [Sulfosalicylic acid (5-Sulfosalicylic acid dihydrate)],1.11
14,CCC(NC(C)C)C(O)c1ccc(O)c(O)c1 (stereo not drawn) [Isoetharine mesylate],1.19
15,CNC[C@H](O)c1ccc(O)c(O)c1 [Epinephrine],1.57
16,NC[C@H](O)c1ccc(O)c(O)c1 [Arterenol (Norepinephrine)],1.3 (active)
17,NC[C@H](O)c1ccc(O)c(O)c1 [Norepinephrine],1.26
18,Cc1ncc(CO)c(CN)c1O [Pyridoxamine dihydrochloride],0.999
19,"Cc1ncc(CO)c(CN)c1O [Pyridoxamine, Dihydrochloride]",1.02
20,CCCCc1nc(Cl)c(CO)n1Cc1ccc(-c2ccccc2-c2nnn[nH]2)cc1 [Losartan],0.915
21,C[C@@H]1[C@H](O)[C@@H](C)/C=C/C=C/C=C/C=C/C=C/C=C/C=C/[C@H](O[C@@H]2O[C@H](C)[C@@H](O)[C@H](N)[C@@H]2O)C[C@@H]2O[C@](O)(C[C@@H](O)C[C@@H](O)[C@H](O)CC[C@@H](O)C[C@@H](O)CC(=O)O[C@H]1C)C[C@H](O)[C@H]2C(=O)O [Amphotericin B],0.802

row,Compound,cell-surface Lgr5 expression
1,C[C@@H]1CCC[C@H](C)N1NC(=O)c1ccc(Cl)c(S(N)(=O)=O)c1 [Clopamide],1.3
2,CCCC(=O)O[C@]1(C(=O)CCl)[C@H](C)C[C@@H]2[C@@H]3CCC4=CC(=O)C=C[C@]4(C)[C@]3(F)C(=O)C[C@@]21C [Clobetasone butyrate],1
3,CC(=O)OCC(=O)[C@@]12OC(C)(C)O[C@@H]1C[C@H]1[C@@H]3CCC4=CC(=O)C=C[C@]4(C)[C@@]3(F)[C@@H](O)C[C@@]12C [Triamcinolone acetonide acetate],1.26
4,CC(=O)O[C@]1(C(C)=O)CC[C@H]2[C@@H]3C[C@H](C)C4=CC(=O)CC[C@]4(C)[C@H]3CC[C@@]21C [Medroxyprogesterone acetate],1.2
5,CC(=O)O[C@]1(C(C)=O)CC[C@H]2[C@@H]3C=C(Cl)C4=CC(=O)[C@@H]5C[C@@H]5[C@]4(C)[C@H]3CC[C@@]21C [Cyproterone acetate],1.25
6,CC(=O)O[C@]1(C(C)=O)CC[C@H]2[C@@H]3C[C@H](C)C4=CC(=O)C=C[C@]4(C)[C@@]3(F)[C@@H](O)C[C@@]21C [Fluorometholone acetate],1.31 (active)
7,CC(=O)OCC(=O)[C@@]12OC(C)(C)O[C@@H]1C[C@H]1[C@@H]3C[C@H](F)C4=CC(=O)C=C[C@]4(C)[C@@]3(F)[C@@H](O)C[C@@]12C [Fluocinolone acetonide 21-acetate],1.6 (active)
8,CCCC(=O)O[C@]1(C(=O)COC(C)=O)CC[C@H]2[C@@H]3C[C@H](F)C4=CC(=O)C=C[C@]4(C)[C@@]3(F)[C@@H](O)C[C@@]21C,1.57 (active)
9,CC(=O)OCC(=O)[C@@]1(OC(C)=O)[C@@H](C)C[C@H]2[C@@H]3C[C@H](F)C4=CC(=O)C=C[C@]4(C)[C@@]3(F)[C@@H](O)C[C@@]21C [Diflorasone diacetate],1.67 (active)
10,COc1cccc2c1C(=O)c1c(O)c3c(c(O)c1C2=O)C[C@@](O)(C(=O)CO)C[C@@H]3O[C@H]1C[C@H](N)[C@@H](O)[C@H](C)O1 [Epirubicin],1.31
11,O=S(=O)([O-])[O-].[Cu+2] [Copper (II) sulfate],1.27
12,CCN1C(=CC=Cc2ccc3ccccc3[n+]2CC)C=Cc2ccccc21 [Quinaldine blue (Pinacyanol chloride)],1.53
13,CCCCNc1ccc(C(=O)OCCOCCOCCOCCOCCOCCOCCOCCOCCOC)cc1 [Benzonatate],1.08
14,O=C(O)c1ccc[n+]([O-])c1 [Oxiniacic acid (nicotinic acid n-oxide)],0.989
15,Cc1ccc(S(=O)(=O)NCl)cc1 [Chloramine-T hydrate],0.672
16,CCC(=O)Oc1ccc(/C(CC)=C(\CC)c2ccc(OC(=O)CC)cc2)cc1 [Diethylstilbestrol dipropionate],0.886
17,"O=P(O)(O)OC1C(OP(=O)(O)O)C(OP(=O)(O)O)C(OP(=O)(O)O)C(OP(=O)(O)O)C1OP(=O)(O)O (stereo not drawn) [Phytic acid, dodecasodium salt hydrate]",0.522
18,Br.N [Ammonium bromide],1.09
19,CC1CCC(NC(=O)N(CCCl)N=O)CC1 (stereo not drawn) [Semustine],1.06
20,C[C@@H]1C/C=C/C=C/C=C/C=C/[C@H](O[C@@H]2O[C@H](C)[C@@H](O)[C@H](N)[C@@H]2O)C[C@@H]2O[C@](O)(C[C@@H](O)C[C@H]3O[C@@H]3/C=C/C(=O)O1)C[C@H](O)[C@H]2C(=O)O [Natamycin (Pimaricin)],0.845
21,O=S(=O)([O-])[O-].O=S(=O)([O-])[O-].[Al+3].[Na+] [Aluminum sodium sulfate],0.71
